Consider 40 molecules from PubChem BioAssay (NCATS).

SMILES strings stand for the structures. Results filed as inconclusive are left out. Unmarked numbers belong to inactive results. Activity calls are given as the source filed them. Calls follow the shape of the dose curve; as a rule, active = well fitted inhibition curve with a large enough effect; inconclusive = small, poorly fitted or top-dose-only effect; inactive = flat fitted curve, though single readings scatter. *1 amine or outer side, *2 acyl side, *3 side chain or, on linkers, in order; H or OH if unused. Where a SMILES comes first, the peptide text is derived from it. Bridges are numbered along the chain shown (N, C = ends). [ ]: non-standard residue; d: D form. The star is where a group is joined. pTerphenylCO(4''-OnC5H11) = CCCCCOc1ccc(-c2ccc(-c3ccc(C(=O)*)cc3)cc2)cc1; Orn(4R-OH,5R-OH) = O=C([C@H](C[C@@H](O)[C@@H](O)N[*:3])N[*:1])[*:2]; hTyr(3S-OH,4S-OH) = N[C@H](C(=O)O)[C@H](O)[C@@H](O)c1ccc(O)cc1; Pro(3S-OH,4S-Me) = C[C@H]1CN[C@H](C(=O)O)[C@H]1O; Hyp = O=C(O)[C@@H]1C[C@@H](O)CN1
% is scaled to controls: 0 for no effect and ±100 for the full control effect; potency is read from the fitted curve at half-maximal effect.

The test system of the assay is CRL-7250. The assay can be described thus: Cytotoxic Profiling of Annotated Libraries Using Quantitative High-Throughput Screening (AID 1296008). Also: nearly all actives have a fitted effect of over 60% in size. Particulars: Five cell lines viability, CellTiter-Glo ATP luminescence, 48-72 h; max response: active compounds read low. An outline of the steps: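 Cells exposed to compounds for 48 or 72 hr at 37 degrees Celsius. Viability read as ATP-coupled luminescence with CellTiter-Glo after 10 min at room temperature.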
(In general: ATP-based viability assays read luminescence as a measure of living cells.)
`C[C@@H]1O[C@@H](O[C@H]2CC[C@@]3(C)C(CC[C@]4(C)C3CC=C3[C@@H]5CC(C)(C)CC[C@]5(C(=O)O[C@@H]5O[C@H](CO)[C@@H](O)[C@H](O)[C@H]5O)CC[C@]34C)[C@]2(C)CO)[C@H](O)[C@H](O[C@@H]2O[C@H](CO)[C@@H](O)[C@H](O)[C@H]2O)[C@H]1O` (stereo not given in full): the max response was 1.26%.
The same measure, in the same setting: then `Cc1ccc(C2(C(=O)N3CCC(n4nc(-c5ccccc5)oc4=O)CC3)CC2)cc1`, with -18.3%; and `O=C(NCc1ccccc1-c1ccccc1C(=O)NCCc1ccccn1)OCc1ccccc1`, with 2.09%.
On the same count and under the same terms, as for `OC1(CN2CCC(COc3noc4cccc(O[C@@H]5CCOC5)c34)CC2)CCOCC1`, the figure is -0.0295%.
Regarding `NS(=O)(=O)c1ccc(N2N=C(c3ccccc3)CC2c2ccccc2)cc1` (stereo not given), the max response is -0.316%.
On the same count and under the same terms, as for `CCC[C@H](N[C@H]1CCc2cc(F)cc(F)c2C1)C(=O)Nc1cn(C(C)(C)CNCC(C)(C)C)cn1`, the figure is 4.72%.
In the case of `Cc1[nH]c2ccccc2c1CCNCc1ccc(/C=C/C(=O)NO)cc1`, the Potency was 0.517 µM (active).
Consider `CCCCc1ccc(NS(=O)(=O)c2ccc(F)cc2)cc1`, for which the molecule was classed as inactive.
`C=C1CCC2[C@](C)(CCC[C@@]2(C)C=O)[C@H]1CC/C(C)=C/CO` (stereo not given in full): the max response was 2.68%.
With `O=C(NCCCc1ccccc1)C1CCC(CNS(=O)(=O)c2cccc3nsnc23)CC1` (stereo not given), the max response is -1.65%.
For the molecule `O=C(NCC1(N2CCN(c3ccccc3)CC2)CCOCC1)c1cccnc1Sc1ccccc1`, the molecule was called inactive.
On to `COCCNCc1ccc(-c2cc3nccc(Oc4ccc(NC(=O)C5(C(=O)Nc6ccc(F)cc6)CC5)cc4F)c3s2)nc1`, for which the Potency is 18.4 µM (active).
On to `C/C(=C\CCC(C)C1=CCC2(C)OC3=C(CC12)C(=O)C(O)CC3)CO` (stereo not given), for which the max response is -17.6%.
Take `O=C(Nc1ccccc1Cl)c1cnc2ccc(C3CCNCC3)cn12`: the Potency is 1.03 µM (active).
As for `CC(C)n1c(=O)c(C(=O)NC2CC3CCC(C2)N3C[C@@H](O)CN(C)S(C)(=O)=O)cc2ccccc21` (stereo not given in full), the max response was -15.6%.
Turning to `C=CCCN1CCC2(CC1)CN(C(=O)c1c(F)cccc1F)c1ccc(Cl)cc12`, the call was inactive.
Take `CC(C)(CNC(=O)c1cccc(-c2noc(C(F)(F)F)n2)c1)c1coc(-c2ccccc2)n1`: the max response was 1.16%.
Same read-out and setting: as for `CCC(C)C(=O)OC12C(OC(C)=O)C(C)C3(O)C(C=C(CO)CC4(O)C(=O)C(C)=CC43)C1C2(C)C` (stereo not given), the figure is -7.79%.
Take `CC1=CC2/C=C(\C)CCC(O)C(=O)C(O)CC(=O)C23C(=O)NC(CC(C)C)C3C1C` (stereo not given): the result was inactive.
Regarding `Cc1ccc(C(C)C)c(O[C@@H]2O[C@H](CO)[C@@H](O)[C@H](O)[C@H]2O)c1`, the Potency was 16.1 µM (active).
As for `CN(C)C(=O)Nc1cccc(-c2ccc(N(C)C)cc2)c1`, the max response was -5.4%.
The same measure, in the same setting: as for `O=[N+]([O-])c1cn2c(n1)OC[C@@H](OCc1ccc(-c3ccc(OC(F)(F)F)cc3)nc1)C2`, the figure is 2.36%.
Same read-out and setting: as for `C/C(=C\CO[C@@H]1O[C@H](CO[C@H]2OC[C@](O)(CO)[C@H]2O)[C@@H](O)[C@H](O)[C@H]1O)C(C)(C)O`, the figure is -3.13%.
Consider `CN(C)S(=O)(=O)c1ccc(NC(=S)N2CCC(C(O)(c3ccccc3)c3ccccc3)CC2)cc1`, for which the molecule was called inactive.
Turning to `C=CC(C)(O)CC[C@@H]1[C@@]2(C)CCCC(C)(C)C2CC[C@@]1(C)O` (stereo not given in full), the max response was -17.3%.
Consider `Cc1c(C(=O)NCc2cccnc2)nn(-c2ccc(Cl)cc2Cl)c1-c1ccc(Cl)cc1`, for which the molecule was classed as inactive.
As to `C=C1CCN([C@H](C)[C@](O)(Cn2cncn2)c2ccc(F)cc2F)CC1`, the max response is -7.35%.
For `CC(C)c1noc(C2CCN(c3ncnc(Nc4ccc(S(C)(=O)=O)cc4F)c3[N+](=O)[O-])CC2)n1`, the max response is -0.282%.
Same read-out and setting: as for `CNC(=O)c1ccc2c(c1)CCO[C@H]2CCN1CCN(c2ccc(OC)cc2)CC1`, the figure is 1.26%; as for `COc1cc(N(C)CCN(C)C)c(N)cc1Nc1nccc(-c2cn(C)c3ccccc23)n1`, -5.14%; as for `COc1cc(-c2nc(N[C@H](CO)Cc3ccccc3)ccc2C(=O)NCCOc2ccccc2)cc(OC)c1OC`, 4.02%.
Still for that read-out and setting: then `C=CC(C)(O)CC/C=C(/C)COC(=O)C(C)C1CCC(C)(C=C)O1` (stereo not given), with -27%.
For the molecule `CC(=O)OC1C(OC(=O)c2ccccc2)C2C(C)(C)CCC(OC(C)=O)C2(C)C23CCC(C)(C2)C(=O)CC13` (stereo not given), the call was inactive.
Consider `C/C=C(\C)C(=O)OC1C(C)C2(O)C(C=C(CO)CC3(O)C(=O)C(C)=CC32)C2C(C)(C)C12OC(C)=O` (stereo not given), for which the max response is -19.7%.
Same read-out and setting: as for `CCCCCOc1ccc(-c2ccc(-c3ccc(C(=O)N[C@H]4C[C@@H](O)[C@@H](O)NC(=O)[C@@H]5[C@@H](O)[C@@H](C)CN5C(=O)[C@H]([C@@H](C)O)NC(=O)[C@H]([C@H](O)[C@@H](O)c5ccc(O)cc5)NC(=O)[C@@H]5C[C@@H](O)CN5C(=O)[C@H]([C@@H](C)O)NC4=O)cc3)cc2)cc1` ({pTerphenylCO(4''-OnC5H11)}-[Orn(4R-OH,5R-OH)]T[Hyp][hTyr(3S-OH,4S-OH)]T[Pro(3S-OH,4S-Me)]; lactam 1-C), the figure is 4.73%; as for `C[C@@H](O[C@H]1OCCN(Cc2nn(P(=O)(O)O)c(=O)[nH]2)[C@H]1c1ccc(F)cc1)c1cc(C(F)(F)F)cc(C(F)(F)F)c1`, 0.664%.
Take `CCC[C@@]1(CCc2ccccc2)CC(O)=C([C@H](CC)c2cccc(NS(=O)(=O)c3ccc(C(F)(F)F)cn3)c2)C(=O)O1`: the call was inactive.
Consider `O=c1[nH]cnc2c([C@@H]3N[C@H](CO)[C@@H](O)[C@H]3O)c[nH]c12`, for which the max response is -8.88%.
For the molecule `Clc1ncoc1-c1c[nH]c2ccccc12`, the molecule was called inactive.
Same read-out and setting: then `Nc1nc2c(s1)CCN(Cc1ccc(Cl)cc1)CC2`, with “inactive”.
